Results on 58 compounds are retold here after PubChem BioAssay AID651994 (Sanford-Burnham Center for Chemical Genomics, 2013).

Molecules are shown by their SMILES. The campaign covered roughly 2,500 compounds. About 790 (32%) were called active.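 How the source made its calls: active means mean cytotoxicity at 5 µM above about 25% (limit read from the data); inactive means the rest.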 Not all results are given here.

The nature of the assay: cell viability loss, Sufu-null reporter line – ATP luminescence, single concentration, cytotoxicity control for Gli-SUFU antagonist project, confirmation (AID 651994).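 Further: cells exposed to compound overnight for roughly 16 to 18 hours; plate controls were DMSO wells with cells for no effect and medium without cells for full effect.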 The settings on record: Sufu-KO-LIGHT cells cytotoxicity, at 5 µM, active compounds read high.
For the compound `Cc1ccc(NC(=S)Nc2ccc(F)cc2)cc1`, the cytotoxicity was 25.1% (active).
Next, `Cc1ccc(-c2nc(CSCC(=O)NC3CCN(Cc4ccccc4)CC3)c(C)o2)cc1`: 12% (inactive); `Cc1cccc(NS(=O)(=O)c2ccc(-c3cnc(C4CC4)o3)cc2)c1`: 54.4% (active).
For `CC(C)(C)c1ccc(Oc2ccc(N)cc2)cc1`, the cytotoxicity is 18.4% (inactive).
Next, `COc1ccc(Cc2nnc(N/N=C/c3ccccc3O)[nH]c2=O)cc1OC`: 43.8% (active); `COCCn1c(CN2CCC(Cc3ccccc3)CC2)nc2c1c(=O)n(C)c(=O)n2C`: 19.8% (inactive).
Take `O=C(NCCOCc1ccc(Cl)cc1)c1ncn[nH]1`: the cytotoxicity is 18.8% (inactive).
Regarding `COc1ccc(OC)c(Cc2cnc3nc(N)nc(N)c3c2C)c1`, the cytotoxicity was 15.7% (inactive).
Then `O=C1/C(=C/c2ccc(F)cc2)SC(=S)N1NS(=O)(=O)c1ccccc1`, with 16.4% (inactive).
Then `Cc1ccc(C(=O)C[n+]2cc(-c3ccccc3)n3c2CCCCC3)cc1`, with 38.4% (active); and `CC1(C)CC2CC(C)(CN2c2ncnc3ccc(Br)cc23)C1` (stereo not drawn), with 38.5% (active); and `O=C(O)c1ccc(N/N=C/c2ccc3ncccc3c2)cc1`, with 22.3% (inactive).
With `COc1ccc(NS(=O)(=O)c2ccc(N3CCN(CCO)CC3)c([N+](=O)[O-])c2)cc1`, the cytotoxicity is 16.4% (inactive).
Then `Cc1ccc(NC(=O)CN(C)CC(=O)Nc2cccc(F)c2)cc1[N+](=O)[O-]`, with 29% (active); and `O=C(Nc1cc2c3c(c1)C1CCCC1CN3CC1CCCC21)c1ccc([N+](=O)[O-])cc1` (stereo not drawn), with 29.3% (active).
Next, `O=C1/C(=C\c2cccnc2)CN(Cc2ccccc2)C/C1=C\c1cccnc1`: 10.1% (inactive); `CC(=O)c1c(C)[nH]c(C(=O)OCC(=O)Nc2sc3c(c2C#N)CCCC3)c1C`: 17.2% (inactive).
In the case of `Cc1ccc(C)c(S(=O)(=O)N2CCN(c3ncnc4sccc34)CC2)c1`, the cytotoxicity was 69.2% (active).
Then `CCn1c(SCc2ccccc2)nc2cc(OC)c(OC)cc2c1=O`, with 23.5% (inactive); and `CCOC(=O)c1ccc(NC(=O)Cn2cnc3cc(C)c(C)cc32)cc1`, with 24.9% (inactive); and `CN(c1ccc2nc3ccccc3c(=O)n2n1)C1CCCCC1`, with 84.2% (active).
Then `CC(=O)OCCC(C)C`, with -7.84% (inactive); and `Cc1ccc(S(=O)(=O)NC(C)C(=O)Nc2ccccc2C(=O)N2CCCC2)cc1` (stereo not drawn), with 12.8% (inactive); and `C=CCOc1nc2c(c(=O)n(C)c(=O)n2C)n1Cc1ccc(Cl)cc1Cl`, with 26.7% (active).
Next, `CNc1nnc(-c2ccco2)s1`: -0.36% (inactive); `Cc1cc(C)c(SCCc2ccncc2)c(C)c1`: 29.5% (active); `CC(=O)Nc1ccc(NC(=O)c2ccc3c(c2)C(=O)N(c2ccccc2C)C3=O)cc1`: 24.5% (inactive).
In the case of `COc1cc(C(=O)OC(C)C(=O)NCC2CCCCC2)cc(NC(=O)c2ccco2)c1OC` (stereo not drawn), the cytotoxicity was -2.91% (inactive).
Next, `Cc1cccc2nc(CSc3nc4[nH]ncc4c(=O)n3-c3cccc(Cl)c3)cc(=O)n12`: 20.1% (inactive).
Next, `CN(C)CCN(C(=O)C1CCCCC1)c1nc2cc3c(cc2s1)OCO3`: 20.3% (inactive); `Cc1ccc(S(=O)(=O)N2C[C@@H]3CCCC[C@@H]3[C@@H](C)[C@H]2c2cn(Cc3ccccc3)c3ccc(F)cc23)cc1`: 7.61% (inactive).
Next, `CCCOc1ccc(Cc2c(Cl)nc(SC)nc2NC)cc1`: 31.8% (active).
In the case of `CN(C)CCSc1nc(N)c2c3c(sc2n1)COC(C)(C)C3`, the cytotoxicity is 9.54% (inactive).
Then `O=c1c2ccccc2nc2n1C(CSCc1cccc(C(F)(F)F)c1)CS2` (stereo not drawn), with 34.2% (active); and `Cc1cc(C(=O)CSc2nc(N)cc(=O)[nH]2)c(C)n1-c1cccc(F)c1`, with 34.2% (active).
Then `COc1ccc(Cn2c(-c3ccc(Cl)cc3)c[n+]3ccccc23)cc1`, with 15.3% (inactive); and `CCc1c(C)nc2cc(C)[nH]n2c1=O`, with 10.3% (inactive).
Regarding `CCN(CCO)C(=S)Nc1cc(C(=O)OC)ccc1C(=O)OC`, the cytotoxicity was 18.2% (inactive).
Then `CN1C(CC(=O)Nc2ccc(Br)cc2)c2ccccc2CC1(C)C` (stereo not drawn), with 15.7% (inactive); and `Cc1cc([N+](=O)[O-])c(-c2ccc(/C=N/n3cnnc3)o2)cc1Cl`, with 3.83% (inactive).
Next, `COc1ccccc1N1CCN(Cc2cc(OC)c3c(c2)OCO3)CC1`: 22.5% (inactive); `O=C(Nc1cccc(S(=O)(=O)Nc2ccc(Cl)cc2)c1)c1ccc2c(c1)OCCO2`: 28.9% (active).
Then `Cc1ccc(S(=O)(=O)N(Cc2cc3ccccc3[nH]c2=O)CC2CCCO2)cc1` (stereo not drawn), with 5.2% (inactive); and `CC1CC2=C(CC1/C=N/NC(N)=S)C(C)(C)CCC2` (stereo not drawn), with 11.9% (inactive).
Turning to `CCOc1cccc(/C=N/NC(=S)NCCN2CCOCC2)c1O`, the cytotoxicity was 20.7% (inactive).
Next, `c1c2c(cc3sc(N4CCCCC4)nc13)OCCO2`: 51.8% (active); `COc1ccc(NC(=O)[C@H](NC(=O)[C@@H]2Cc3ccccc3CN2)c2ccccc2)cc1`: 6.92% (inactive).
Then `Cc1ccc(-c2nc3c(cnn3-c3ccccc3)c(=O)o2)cc1`, with 8.43% (inactive); and `CC(C)Oc1ccc(CN2CCC(n3nccc3NC(=O)c3cccnc3)CC2)cc1`, with 4.98% (inactive).
Then `CC1(C)Cc2ccccc2/C(=C/C(=O)c2ccccc2)N1`, with 4.12% (inactive).
On to `CCC1CCCCN1CCCNC(=O)Cn1nc(-c2ccccc2)ccc1=O` (stereo not drawn), for which the cytotoxicity is 20.3% (inactive).
Then `O=C(CN1CCN(S(=O)(=O)c2cc(Cl)ccc2Cl)CC1)c1ccc(O)c(O)c1`, with 14.6% (inactive).
Then `CCCOc1ccccc1C1CC(=O)Nc2cc3c(cc21)OCO3` (stereo not drawn), with 48.1% (active); and `Cc1ccsc1C(=O)OCC(=O)c1cc(C)n(CC2CCCO2)c1C` (stereo not drawn), with 26.6% (active); and `CCC(Cc1ccccc1)NC(=O)C1CCCCC1` (stereo not drawn), with 9.02% (inactive).
Then `CC(C)Oc1ccc(/C=N/NC(=O)c2nnn(-c3nonc3N)c2CN(C)C2CCCCC2)cc1`, with 9.64% (inactive); and `CCCCNc1nc2c(c(=O)n(C)c(=O)n2C)n1Cc1cccc(OC)c1`, with 44.5% (active); and `Cc1onc(-c2ccccc2)c1C(=O)Nc1ccccc1C#N`, with 7.65% (inactive).
